Assay outcomes (PubChem BioAssay)
Shown are actives, neighbours in structure and some others; about 17% of the full set was active somewhere.
DT40 TDP1 no CPT: qHTS for Inhibitors of human tyrosyl-DNA phosphodiesterase 1 (TDP1): qHTS in cells in absence of CPT; DT40 Tdp1-/- hTDP1 cells, no CPT, ATP luminescence, 48 h; Potency, µM (titrated, usually from 46.2 µM), most hits filed as inhibitors; 15% of 420,000 active; AID 686978, 2013; also: nearly all actives have a fitted effect of over 55% in size
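A cellular qHTS used chicken DT40 cells lacking endogenous Tdp1 but carrying stably transfected human TDP1. Compounds were applied without camptothecin, and cell growth kinetics were judged by ATP-dependent luminescence after ≥48 hr.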
ClpP mod: qHTS Assay for Activators of ClpP | purified B. subtilis ClpP, FRET peptide cleavage, 20 min | Potency, µM (highest dose often 57.5 µM) | 1.9% of 340,000 active; active = well fitted falling curve with a large enough effect; inconclusive = small, poorly fitted or top-dose-only effect; inactive = no such curve, though single readings can be large or run the other way; also: the source files actives as falling curves though it sought activators and does not explain the sign; nearly all actives have a fitted effect of over 65% in size
Target sequence (P80244 whole entry, looked up): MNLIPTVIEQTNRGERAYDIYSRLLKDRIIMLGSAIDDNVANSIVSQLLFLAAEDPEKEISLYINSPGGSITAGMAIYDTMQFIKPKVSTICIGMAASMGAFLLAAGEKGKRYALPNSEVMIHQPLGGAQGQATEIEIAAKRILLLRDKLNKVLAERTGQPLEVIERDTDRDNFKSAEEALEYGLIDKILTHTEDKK
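ClpP 10 microg/mL final, pH 8 Tris/KCl buffer with BSA, glycerol, Tween-20; compound pinned in; FRET-FV substrate; RT 20 min; Ex320/Em430; ΔFRET vs ADEP 5.8 microM, DMSO, no enzyme.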
TDP1 inh: inhibitors of human tyrosyl-DNA phosphodiesterase TDP1; recombinant TDP1, AlphaScreen DNA substrate cleavage; Potency, µM (doses to about 130 µM), usual class: inhibitors; 0.28% of 350,000 active; AID 485290; also: nearly all actives have a fitted effect of over 40% in size
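Here, a 5' biotin and 3' phosphotyrosine-FITC DNA oligonucleotide reports Tdp1 activity: intact substrate bridges AlphaScreen beads, while cleavage leaves a 3' phosphate and drops signal. All incubations at room temperature.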
TDP1 cell CPT: growth inhibition of DT40 Tdp1-/-;hTDP1 cells with camptothecin (screen for TDP1 inhibitors); chicken DT40 Tdp1-/-;hTDP1 cells + 20 nM CPT, ATP luminescence, 48 h; Potency, µM (titrated, usually from 46.2 µM), most hits filed as inhibitors; 12% of 420,000 active; also: nearly all actives have a fitted effect of over 55% in size
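Cell growth measured by CellTiter-Glo luminescence after a minimum 48 h, 37 C compound exposure with 20 nM CPT in Tdp1-knockout DT40 cells stably expressing hTDP1, seeded 400/well; qHTS titration format.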
Each line names hits and unclear results; the compound was inactive in the other large screens. Unless noted, calls follow the shape of the dose curve; as a rule, active = well fitted curve in the direction sought with a large enough effect; inconclusive = small, poorly fitted or top-dose-only effect, or another doubt; inactive = no such curve, though single readings can be large; an effect the other way counts as inactive or inconclusive.

COc1ccccc1CNC(=O)c1ccc(CSc2nc3ccncc3n2Cc2cccc(F)c2)cc1	DT40 TDP1 no CPT 18µM, TDP1 cell CPT inconclusive
CN(C(=O)CSc1nc2ccc(NC(=O)COc3ccc(F)cc3)cc2s1)c1ccccc1	DT40 TDP1 no CPT 4.6µM, TDP1 cell CPT 5.8µM
CCCNC(=O)C1(CC2CC(c3ccccc3)=NO2)CCN(C(=O)OC(C)(C)C)CC1 (configuration not stated)	DT40 TDP1 no CPT inconclusive, TDP1 cell CPT inconclusive (no result: TDP1 inh)
Cn1nnnc1Sc1ncnc2scc(-c3ccc(Cl)cc3)c12	none (no result: DT40 TDP1 no CPT, ClpP mod, TDP1 cell CPT)
Cc1cc(C)n(-c2ccc(C(=O)N3CCC(CO)(Cc4ccccc4)CC3)cc2)n1	DT40 TDP1 no CPT inconclusive, TDP1 cell CPT 16µM
Cc1ccc(C(=O)OCC(=O)Nc2ccc3c(c2)OCO3)c(O)c1	none
O=C(Nc1ccc(Cl)cc1)/C(=C/c1cccc(O)c1)c1nc2ccccc2s1	DT40 TDP1 no CPT 4.6µM, TDP1 cell CPT 5.2µM
O=C(COc1cccnc1[N+](=O)[O-])N1N=C(c2ccc(Cl)cc2)CC1c1ccco1 (configuration not stated)	DT40 TDP1 no CPT 2.9µM, TDP1 cell CPT inconclusive (no result: ClpP mod)
Cc1cc2c(cc1C)-n1nnnc1C(N(Cc1ccccc1)Cc1ccccc1)C(=O)N2 (configuration not stated)	DT40 TDP1 no CPT 21µM, TDP1 cell CPT inconclusive (no result: TDP1 inh)
Cn1nc(C(=O)NCc2ccc(F)cc2)c2c1-c1ccccc1SC2	DT40 TDP1 no CPT inconclusive, TDP1 cell CPT inconclusive
COCc1cc(=O)n2[nH]c(-c3cccc(Br)c3)cc2n1	DT40 TDP1 no CPT inconclusive, ClpP mod inconclusive
COc1ccccc1Oc1nc2c(C)cccn2c(=O)c1/C=C(\C#N)c1nc2ccccc2[nH]1	none
COc1ccccc1N1CCN(S(=O)(=O)c2c(C)sc3ncn(CC(=O)Nc4ccc(C(F)(F)F)cc4)c(=O)c23)CC1	DT40 TDP1 no CPT inconclusive, TDP1 cell CPT 16µM
Cc1ccc(C)c(N2CCN(C(=O)c3noc4c3CCCCC4)CC2)c1	DT40 TDP1 no CPT inconclusive, TDP1 cell CPT inconclusive
CC(C)(C)NC(=O)C(c1ccc(O)cc1)N(Cc1ccco1)C(=O)CCC(=O)Nc1ccccn1 (configuration not stated)	none (no result: ClpP mod)
Cc1cc(/C([O-])=C(/C(=S)Nc2ccc(F)cc2)[n+]2ccccc2)c(C)n1Cc1ccccc1Cl	DT40 TDP1 no CPT 23µM, TDP1 cell CPT 21µM
c1c[nH]c(CN2CCN(Cc3ncc[nH]3)CC2)n1	none (no result: TDP1 inh)
COc1ccccc1/C=C/C=N/N1CCN(Cc2ccc(Cl)cc2)CC1	DT40 TDP1 no CPT inconclusive, TDP1 cell CPT inconclusive
Cc1ccc(S(=O)(=O)c2cn(Cc3ccccc3Cl)c3ccc(F)cc3c2=O)cc1	DT40 TDP1 no CPT 16µM, TDP1 cell CPT 18µM
COc1ccc(NS(=O)(=O)c2ccc3oc(=O)c4[nH]c(=O)c(=O)n(C)c4c3c2)cc1	DT40 TDP1 no CPT inconclusive, ClpP mod 20µM, TDP1 cell CPT inconclusive
CCOC(=O)CC(=O)CSc1nc(-c2ccc3c(c2)OCO3)cc(C(F)(F)F)c1C#N	ClpP mod 20µM
CCn1c(SCC(=O)Nc2ccc(OC)c(OC)c2)nnc1-c1cccs1	none
O=C(c1c2c(nc3ccccc13)C(=O)N(C1CCCCC1)C2)N1CCN(c2ccc(F)cc2)CC1	DT40 TDP1 no CPT 26µM, TDP1 cell CPT 21µM
COc1cccc(N(C(=O)Cc2cccs2)C(C(=O)NC2CCCC2)c2ccncc2)c1 (configuration not stated)	none (no result: ClpP mod, TDP1 inh)
CCOC(=O)Cn1c(S(=O)(=O)Cc2ccccc2Cl)nc(-c2ccccc2)c1-c1ccccc1	DT40 TDP1 no CPT 14.6µM, TDP1 cell CPT 16.4µM
CCOC(=O)N1CCC(N2CCN(c3cc(C)ccc3C)CC2)CC1	DT40 TDP1 no CPT inconclusive, TDP1 cell CPT 29µM
COc1ccc(CC(=O)Nc2ccc(-c3nc4cc(C)ccc4o3)c(O)c2)cc1OC	DT40 TDP1 no CPT inconclusive, ClpP mod 35µM, TDP1 cell CPT inconclusive
CCS(=O)(=O)Nc1c(C(=O)O)[nH]c2ccccc12	ClpP mod 22µM
Cc1c(C(=O)N2CCN(Cc3ccc4c(c3)OCO4)CC2)sc2ncnc(N3CCN(c4ccccc4)CC3)c12	DT40 TDP1 no CPT 4.6µM, TDP1 cell CPT inconclusive
CCC(=O)N1CCc2cc(Br)cc(S(=O)(=O)N3CCN(c4ccc(C)cc4)C(C)C3)c21 (configuration not stated)	none
CCn1c(SCC(=O)Nc2cc(OC)c(OC)c(OC)c2)nnc1-c1cccs1	DT40 TDP1 no CPT 20.6µM, TDP1 cell CPT inconclusive
O=C(CCc1nc2ccccc2c(=O)[nH]1)NCc1cccc(Cl)c1	DT40 TDP1 no CPT 23.1µM, TDP1 cell CPT 20.6µM
O=C(NC12CC3CC(CC(C3)C1)C2)N1CCN(S(=O)(=O)c2ccc(Cl)cc2)CC1	DT40 TDP1 no CPT 23.1µM, TDP1 cell CPT 18.4µM
CCN(CC)CCn1c(SCC(=O)Nc2ccc(F)cc2)nc2c(sc3ccccc32)c1=O	none (no result: DT40 TDP1 no CPT, ClpP mod, TDP1 cell CPT)
CN(CCC#N)S(=O)(=O)c1ccc2[nH]cc(C(=O)NCCc3ccccc3)c(=O)c2c1	DT40 TDP1 no CPT inconclusive, ClpP mod 28µM, TDP1 cell CPT inconclusive
CC(C)NS(=O)(=O)c1ccc(OCC(=O)N2CCCC2)cc1	none
Cc1ccc(NC(=O)/C(C#N)=C/c2ccc(C)s2)c(C)c1	none
COc1ccc(S(=O)(=O)N(C)C)cc1NC(=O)COC(=O)Cn1cnc2ccccc2c1=O	none
COc1ccc(Cl)cc1NC(=O)NCc1noc2ccccc12	DT40 TDP1 no CPT inconclusive, TDP1 cell CPT inconclusive
Cc1nn(CCO)c(N)c1C1(O)C(=O)Nc2c(Cl)cc(Cl)cc21 (configuration not stated)	DT40 TDP1 no CPT 3.3µM, TDP1 cell CPT 4.1µM (no result: ClpP mod)
O=c1c2ccccc2oc2cc(C#Cc3ccccn3)ccc12	none (no result: TDP1 inh)
C=CCOc1ccccc1CN(C(=O)CCl)c1ccc2c(c1)OCO2	DT40 TDP1 no CPT 10µM, TDP1 cell CPT 18µM (no result: ClpP mod)
CCn1c2ccccc2c2cc(NC(=O)COc3cc(C)ccc3C)ccc21	DT40 TDP1 no CPT 9.2µM, TDP1 cell CPT inconclusive
Cc1cc(C(=O)CSc2nnc(Nc3ccccc3F)s2)c(C)n1CC1CCCO1 (configuration not stated)	DT40 TDP1 no CPT inconclusive, TDP1 cell CPT inconclusive
Cc1cc2nc(C3CCN(CC4COc5ccccc5O4)CC3)[nH]c2cc1C (configuration not stated)	DT40 TDP1 no CPT 8.2µM, TDP1 cell CPT 7.3µM
COc1ccc(C2NC(=S)NC3=C2CCc2cc(OC)ccc23)cc1 (configuration not stated)	DT40 TDP1 no CPT inconclusive, TDP1 cell CPT inconclusive
CCn1c2ccccc2c2cc(NC(=O)COC(=O)c3cc(OC)c(OC)cc3OC)ccc21	DT40 TDP1 no CPT 21µM, ClpP mod inconclusive, TDP1 cell CPT 21µM
Cc1ccc(NC(=S)NCc2ccc3c(c2)OCO3)c(C)c1	DT40 TDP1 no CPT 21µM, TDP1 cell CPT inconclusive
COc1ccc(S(=O)(=O)NC2CCN(C#N)CC2)cc1	none (no result: DT40 TDP1 no CPT, ClpP mod, TDP1 cell CPT)
C#CCSc1n[nH]c(-c2ccco2)n1	none
